# Source: PubChem
# CF NFkB block – inhibitors of PAF-induced NF-kB signaling, primary screen, cell-based, GFP fluorescence, uHTS; KKLEB NF-kB-GFP reporter, GFP fluorescence overnight; inhibition, % at 5 µM; 360,000 compounds, 0.86% hits; AID 588850, 2011;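 active = at least 50% inhibition at 5 µM, scaled per plate between neutral and stimulator controls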;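 also: PAF is a Pseudomonas aeruginosa culture filtrate used as stimulus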
# KKLEB cytotox – cytotoxicity in KKLEB CF airway cells, primary screen, cytotoxicity control for CF NF-kB inhibitor project, cell-based, uHTS, fluorescence assay plates | 360,000 compounds, 0.36% hits | activity change (cytotoxicity), % at 5 µM | KKLEB CF airway cells viability, ATPlite luminescence, overnight; hits give low values; cells stimulated with P. aeruginosa culture filtrate | AID 602141, 2011;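 active = corrected activity change at or below -50% at 5 µM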
# LMP1 NFkB inh – EBV LMP1-driven NF-kappaB luciferase reporter inhibitors, primary screen, cell-based, luminescence, single point. inhibition, % at 12.5 µM. 350,000 compounds, 0.69% hits. LMP1-induced NF-kappaB luciferase reporter cells; in the data active = inhibition above about 41%
# Peg3 promoter – Peg3 promoter-driven luciferase inhibitors, primary screen, cell-based, HeLa, luciferase luminescence; inhibition, % at 20 µM; HeLa PEG-Prom luciferase reporter, overnight; 360,000 compounds, 1.7% hits;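 active = inhibition of at least 50% at 20 µM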
# Shn3 inh set2 – reduction of Shn3 3'UTR firefly luciferase signal, primary screen, Schnurri-3 inhibitor project, cell-based, Clone20 osteoblasts, set 2 | Clone20 osteoblast Shn3 3'UTR firefly luciferase, 24 h | inhibition, % at 12.5 µM | 360,000 compounds, 0.52% hits;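 active = mean inhibition of at least 75% with every replicate also reaching 75%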
# HIF-2a inh – HIF-2a reporter inhibitors, primary screen, luminescence, 786-0 RCC cells | inhibition, % at 18.8 µM | 786-0 RCC cells HIF-2a reporter, luciferase luminescence, overnight | AID 624352, 2012 | 360,000 compounds, 0.72% hits;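 active = inhibition of the luminescence signal of 40% or more relative to plate controls, in a single-dose primary screen at 18.75 µM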
# Mdm2 MdmX conf – retested Mdm2-MdmX interaction blockers, confirmation, cell-based, luminescence, single concentration, set 2. shares compounds with HIF-2a inh. SaOS-2 split-luciferase Mdm2/MdmX complementation. inhibition, % at 8 µM. 740 compounds, 99% hits. AID 504601, 2011;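 active = mean inhibition of the luminescence signal across two replicates at or above 26 percent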
# HIF-2a conf – HIF-2a reporter inhibitor retest, confirmation, luminescence, 786-0 RCC cells. 1,800 compounds, 56% hits. shares compounds with HIF-2a inh. AID 651580, 2012. HIF-2a luciferase reporter luminescence, overnight. inhibition, % at 18.8 µM;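 active = mean inhibition across four replicates of at least 40 percent at the single tested concentration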
# HIF-1a cs – HIF-1a luciferase reporter signal reduction – MiaPaCa-2 cells, single concentration, counter-screen for HIF-2a inhibitor project, confirmation. shares compounds with HIF-2a inh. MiaPaCa-2 HIF-1a luciferase reporter, desferoxamine, overnight. inhibition, % at 18.8 µM. 1,800 compounds, 72% hits. AID 651589, 2012;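 active = mean inhibition of the reporter signal across four replicates at the single tested dose of 50% or more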
# Hits are given with their value; - = inactive; ? = inconclusive; . = no result shown. Sampled rows, rich in hits. Any-hit rate of the full collection: about 2.9%.
SMILES,CF NFkB block,KKLEB cytotox,LMP1 NFkB inh,Peg3 promoter,Shn3 inh set2,HIF-2a inh,HIF-2a conf,HIF-1a cs,others
Cc1cccc2sc(NNC(=O)c3ccc(S(=O)(=O)N4CC(C)CC(C)C4)cc3)nc12 (stereo unspecified),-,-,-,99,?,48,-,100,Mdm2 MdmX conf=90
Cc1nnc(SC(=O)N2c3ccccc3Sc3ccccc32)s1,69,-58,?,99,-,-,.,.,Mdm2 MdmX conf=103
O=C(/C=C/C(Cl)(Cl)Cl)Nc1ccc(Cl)cc1,-,-,-,-,-,-,.,.,
COC(=O)c1ccc(/C=C(\C#N)C(=O)NC(C)c2ccccc2)cc1 (stereo unspecified),77,-,-,104,-,67,48,105,
COc1ccc(CC(=O)Nc2c(C(=O)N3CCN(c4ncccn4)CC3)oc3ccccc23)cc1,-,-,-,-,-,-,.,.,
CN1CCN(c2ccc(NC(=O)c3ccc([N+](=O)[O-])o3)cc2Cl)CC1,80,-,-,100,90,57,56,59,
COc1ccccc1NC(=S)N(CCCN(C)C)Cc1cc2cc3c(cc2[nH]c1=O)OCO3,-,-,-,-,-,-,.,.,
COc1ccc(CNC[C@@H](CCCCN(C)Cc2ccc(OC)cc2)N2C[C@H](c3ccccc3)N(CCc3ccc(Cl)c(Cl)c3)C(=O)C2=O)cc1,62.1,-95.2,88.8,97.5,94.9,96.7,.,.,Mdm2 MdmX conf=103.5
CC(C)CN1C(=O)/C(=C(/C#N)C(=O)NC2CCCCC2)c2ccccc21,-,-,-,-,-,-,.,.,
COc1ccccc1/C=C1\SC(=S)N(CCC(=O)N2CCN(C)CC2)C1=O,-,-,-,-,-,-,.,.,
Cc1ccc(C(=O)COC(=O)CCc2ccc(S(=O)(=O)N3CCCCC3)cc2)cc1,-,-,-,-,-,-,.,.,
CC(=O)n1cc(N(C(=O)CCl)c2ccc(Cl)cc2)c2ccccc21,98,-94,.,108,-,83,98,108,
Cc1nc(N/N=C/c2ccc(Br)cc2)cc(N2CCOCC2)n1,-,-,-,-,-,-,.,.,
NC(=O)c1ccc(NC(=O)C#Cc2ccccc2)cc1,-,-,-,58,-,-,.,.,Mdm2 MdmX conf=101
O=C1C=CC(=O)N1CCCCCCCCCCN1C(=O)C=CC1=O,74,-,-,102,93,71,61,80,
CNc1oc(-c2ccc(C)cc2)nc1P(=O)(c1ccccc1)c1ccccc1,-,-,-,-,-,-,.,.,
CN(C)CCCN(C(=O)/C=C/c1cccs1)c1nc2ccc(F)cc2s1,-,-,-,-,-,-,.,.,
Cc1cccc(N(C(=O)c2snc(C(N)=O)c2N)C(C(=O)NC2CCCC2)c2ccco2)c1 (stereo unspecified),-,-,-,-,-,-,.,.,
Cc1cc(C)nc(SCc2ccc(C(=O)NNC(=O)Nc3cccc(Cl)c3)cc2)n1,-,-,-,75,-,90,50,105,
C[C@@H]1CN([C@@H](C)CO)C(=O)c2cc(Br)cnc2O[C@H]1CN(C)C(=O)Cc1ccccn1,-,-,-,-,-,-,.,.,
CCc1ccc(/C=C/c2c([N+](=O)[O-])c(=O)n(C)c(=O)n2C)cc1,-,-,-,-,-,46,-,-,
O=C(/C=C/c1ccccc1)/C=C/c1ccccc1,-,-,-,110,-,94,-,103,
OC[C@@H]1CN(Cc2ccncc2)C[C@H](n2cnc3c(N4CCOCC4)ncnc32)O1,-,-,.,-,-,-,.,.,
COc1ccc(NC(=O)C2Cc3c(-c4ccc(Cl)cc4)ccnc3O2)cc1OC (stereo unspecified),-,-,.,-,-,-,.,.,
CCOc1nc(N2CCOCC2)nc(N2CCOCC2)n1,-,-,-,-,-,-,.,.,
SMILES,CF NFkB block,KKLEB cytotox,LMP1 NFkB inh,Peg3 promoter,Shn3 inh set2,HIF-2a inh,HIF-2a conf,HIF-1a cs,others
Oc1cc(-c2ccc(N3CCCCC3)nc2)cc2cccnc12,-,-,-,-,?,-,.,.,Mdm2 MdmX conf=99
CC(C(=O)OCc1nnc(-c2ccccc2)o1)N1C(=O)C2CCCCC2C1=O (stereo unspecified),-,-,-,-,-,-,.,.,
Nc1ccc(-c2ncc(-c3ccccc3)o2)cc1,-,-,-,-,-,78,92,62,
CCc1ccc2oc(=O)cc(CN3CCOCC3)c2c1,-,-,-,-,-,46,-,-,
CC(C)(C)NC(=O)CSc1ncnc2c1nnn2Cc1ccccc1Cl,-,-,-,-,-,48,-,-,
CCCn1c(Nc2nc3ccccc3n2C)nc2ccccc21,-,-,-,90,-,91,58,105,Mdm2 MdmX conf=103
C=CCN1C(=O)C2C(C(=O)NC3CCCC3)C3(C)C=CC2(O3)C1C(=O)NC1CCCC1 (stereo unspecified),-,-,-,-,-,-,.,.,
O=c1[nH]c2ccccc2nc1C(Nc1ccccc1)c1ccccc1 (stereo unspecified),-,-,-,-,-,-,.,.,
COc1ccc(NC(=O)C(NC(=O)c2ccccc2)C(C)C)cc1 (stereo unspecified),-,-,-,-,-,-,.,.,
COc1cc2c(cc1OC)C(c1ccccc1)N(C(=O)CCl)CC2 (stereo unspecified),-,-,-,102,-,93,99,106,
CC1(C(=O)NS(=O)(=O)Cc2ccccc2)CCN1C(=O)CCc1ccccc1 (stereo unspecified),-,-,.,-,-,-,.,.,
COc1cc(C(Nc2ccccn2)c2ccc3ccc(C)nc3c2O)cc(OC)c1O (stereo unspecified),74,-,-,102,-,94,.,.,Mdm2 MdmX conf=102
O=C(CCSCc1ccc(Cl)cc1)NC1CCCC1,-,-,-,-,-,-,.,.,
